Results published in the supplement of paper PMC11732987, “Enantioselective OTUD7B fragment discovery through chemoproteomics screening and high-throughput optimisation” (Communications Chemistry, 2025).

Legend:
Assay in all cases: log2 ratio of Biotin-Ahx-Ub-VS probe labelling (fragment/DMSO); higher = less target engagement (more negative = stronger competition), active = hit call of the paper (q ≤ 0.05, log2 ratio ≤ -1)
Details in all cases: compound concentration: 200 uM; treatment time: 3 h
USP34 = USP34 (UniProt Q70CQ2)
Procedure, shortened: (§1)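 Fragment (200 µM) or vehicle was incubated for 3 h with triplicate HEK293T lysate samples of 495 µg, which were then treated with Biotin-Ahx-Ub-VS at 0.5 µM final for 1 h. Labelled DUBs were enriched on NeutrAvidin, digested with LysC and trypsin, and analysed by diaPASEF LC-MS/MS. Values are average log2 fragment/vehicle ratios from an unpaired t-test on global-median-normalised Spectronaut label-free quantities, using proteins with ≥2 unique peptides.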

USP36 = target: T1, USP36 (UniProt Q9P275)
T1 sequence (whole entry): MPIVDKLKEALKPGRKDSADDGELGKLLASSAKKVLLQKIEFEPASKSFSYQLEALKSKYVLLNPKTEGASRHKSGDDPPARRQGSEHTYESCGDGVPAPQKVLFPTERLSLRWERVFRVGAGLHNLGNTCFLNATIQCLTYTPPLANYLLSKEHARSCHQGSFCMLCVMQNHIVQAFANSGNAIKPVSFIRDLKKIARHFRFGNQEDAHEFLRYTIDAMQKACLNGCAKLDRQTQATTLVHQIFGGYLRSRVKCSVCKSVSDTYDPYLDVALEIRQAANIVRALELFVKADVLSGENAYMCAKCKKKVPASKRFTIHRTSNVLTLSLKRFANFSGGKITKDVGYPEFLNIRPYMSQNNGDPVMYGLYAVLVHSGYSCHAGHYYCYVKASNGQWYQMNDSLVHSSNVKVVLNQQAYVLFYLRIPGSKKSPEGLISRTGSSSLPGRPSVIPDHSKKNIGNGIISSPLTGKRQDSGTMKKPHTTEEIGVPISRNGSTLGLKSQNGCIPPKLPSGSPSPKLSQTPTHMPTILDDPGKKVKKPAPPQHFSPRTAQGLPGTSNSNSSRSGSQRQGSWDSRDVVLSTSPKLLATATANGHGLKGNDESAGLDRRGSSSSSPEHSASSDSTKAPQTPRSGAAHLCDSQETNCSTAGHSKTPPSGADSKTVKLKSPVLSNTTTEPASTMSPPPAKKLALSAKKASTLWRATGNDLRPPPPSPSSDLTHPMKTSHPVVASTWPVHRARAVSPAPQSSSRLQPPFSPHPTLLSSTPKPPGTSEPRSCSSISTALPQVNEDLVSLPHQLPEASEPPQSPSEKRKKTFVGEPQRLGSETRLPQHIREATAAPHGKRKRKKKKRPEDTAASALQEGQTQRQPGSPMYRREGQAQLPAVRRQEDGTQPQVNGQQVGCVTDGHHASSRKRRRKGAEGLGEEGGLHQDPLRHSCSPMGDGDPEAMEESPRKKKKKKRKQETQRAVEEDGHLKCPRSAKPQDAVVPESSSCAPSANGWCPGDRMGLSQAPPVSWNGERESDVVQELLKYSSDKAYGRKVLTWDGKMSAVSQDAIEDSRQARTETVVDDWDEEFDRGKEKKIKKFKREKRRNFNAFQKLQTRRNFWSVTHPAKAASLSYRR
Procedure, shortened: as §1

USP38 = target: T2, USP38 (UniProt Q8NB14)
T2 sequence (whole entry): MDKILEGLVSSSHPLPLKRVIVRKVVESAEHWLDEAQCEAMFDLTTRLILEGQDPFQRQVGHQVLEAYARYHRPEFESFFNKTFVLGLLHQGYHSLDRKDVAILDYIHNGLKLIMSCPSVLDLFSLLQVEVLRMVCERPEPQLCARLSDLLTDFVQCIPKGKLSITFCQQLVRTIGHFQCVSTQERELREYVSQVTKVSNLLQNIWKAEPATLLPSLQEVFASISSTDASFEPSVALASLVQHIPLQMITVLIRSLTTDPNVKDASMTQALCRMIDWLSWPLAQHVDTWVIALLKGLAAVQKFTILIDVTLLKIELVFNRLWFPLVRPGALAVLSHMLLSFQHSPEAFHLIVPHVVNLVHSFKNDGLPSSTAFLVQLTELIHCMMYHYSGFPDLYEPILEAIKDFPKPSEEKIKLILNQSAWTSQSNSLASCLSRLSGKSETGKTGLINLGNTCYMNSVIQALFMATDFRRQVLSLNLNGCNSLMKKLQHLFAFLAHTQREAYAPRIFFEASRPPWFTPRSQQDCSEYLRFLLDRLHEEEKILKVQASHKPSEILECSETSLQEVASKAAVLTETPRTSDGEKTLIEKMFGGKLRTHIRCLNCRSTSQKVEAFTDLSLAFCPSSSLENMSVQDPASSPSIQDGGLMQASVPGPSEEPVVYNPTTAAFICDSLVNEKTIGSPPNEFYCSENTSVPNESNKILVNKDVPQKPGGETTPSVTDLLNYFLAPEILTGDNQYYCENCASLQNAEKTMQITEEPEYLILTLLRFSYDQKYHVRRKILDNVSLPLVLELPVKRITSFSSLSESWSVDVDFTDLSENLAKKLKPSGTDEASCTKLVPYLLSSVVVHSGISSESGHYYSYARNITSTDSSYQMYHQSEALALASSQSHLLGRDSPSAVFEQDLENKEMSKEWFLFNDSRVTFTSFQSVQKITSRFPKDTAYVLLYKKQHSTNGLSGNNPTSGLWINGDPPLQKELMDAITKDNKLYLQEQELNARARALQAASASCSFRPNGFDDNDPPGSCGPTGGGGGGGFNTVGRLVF
Procedure, shortened: as §1

USP39 = target: T3, USP39 (UniProt Q53GS9)
T3 sequence (whole entry): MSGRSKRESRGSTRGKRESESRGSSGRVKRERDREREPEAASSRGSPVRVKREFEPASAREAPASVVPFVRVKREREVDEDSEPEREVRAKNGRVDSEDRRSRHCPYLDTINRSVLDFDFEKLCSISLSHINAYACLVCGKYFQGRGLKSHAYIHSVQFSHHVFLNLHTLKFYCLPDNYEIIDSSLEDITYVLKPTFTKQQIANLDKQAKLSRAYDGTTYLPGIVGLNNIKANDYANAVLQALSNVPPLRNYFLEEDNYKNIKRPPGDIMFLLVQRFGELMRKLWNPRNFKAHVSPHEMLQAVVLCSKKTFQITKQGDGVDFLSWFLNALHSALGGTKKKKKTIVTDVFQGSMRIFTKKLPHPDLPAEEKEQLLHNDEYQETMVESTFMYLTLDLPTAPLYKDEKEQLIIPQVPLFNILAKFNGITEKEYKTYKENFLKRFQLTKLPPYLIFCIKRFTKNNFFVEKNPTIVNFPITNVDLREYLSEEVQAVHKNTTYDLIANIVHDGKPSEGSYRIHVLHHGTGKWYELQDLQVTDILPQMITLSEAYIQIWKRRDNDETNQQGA
Procedure, shortened: as §1

USP4 = target: T4, USP4 (UniProt Q13107)
T4 sequence (whole entry): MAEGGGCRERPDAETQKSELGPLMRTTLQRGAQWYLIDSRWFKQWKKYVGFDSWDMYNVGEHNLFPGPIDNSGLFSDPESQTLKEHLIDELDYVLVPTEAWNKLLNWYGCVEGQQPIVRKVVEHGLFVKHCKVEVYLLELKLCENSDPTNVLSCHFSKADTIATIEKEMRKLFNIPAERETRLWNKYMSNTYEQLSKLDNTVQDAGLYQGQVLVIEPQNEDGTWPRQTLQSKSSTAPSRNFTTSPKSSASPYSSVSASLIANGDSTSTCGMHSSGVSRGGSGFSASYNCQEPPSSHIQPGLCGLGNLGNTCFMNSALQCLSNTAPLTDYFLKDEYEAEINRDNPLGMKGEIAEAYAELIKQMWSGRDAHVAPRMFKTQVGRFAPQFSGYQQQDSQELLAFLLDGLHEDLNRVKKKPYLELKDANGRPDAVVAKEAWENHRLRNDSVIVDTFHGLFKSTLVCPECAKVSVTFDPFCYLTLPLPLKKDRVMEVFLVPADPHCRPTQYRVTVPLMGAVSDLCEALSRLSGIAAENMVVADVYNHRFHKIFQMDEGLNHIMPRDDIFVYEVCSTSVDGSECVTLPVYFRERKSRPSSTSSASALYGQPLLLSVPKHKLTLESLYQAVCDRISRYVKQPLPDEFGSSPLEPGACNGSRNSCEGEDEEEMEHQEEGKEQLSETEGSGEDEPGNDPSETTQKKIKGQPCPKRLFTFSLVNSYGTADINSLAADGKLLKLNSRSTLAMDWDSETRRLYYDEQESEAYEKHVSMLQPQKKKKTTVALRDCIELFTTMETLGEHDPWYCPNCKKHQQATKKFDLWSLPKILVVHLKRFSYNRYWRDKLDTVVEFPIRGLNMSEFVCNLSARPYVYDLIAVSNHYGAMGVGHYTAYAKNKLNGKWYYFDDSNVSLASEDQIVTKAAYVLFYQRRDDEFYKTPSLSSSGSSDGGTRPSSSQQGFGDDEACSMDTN
Procedure, shortened: as §1

Measured: log2 ratio of Biotin-Ahx-Ub-VS probe labelling

USP34, sequence (Q70CQ2 whole entry, the tested form may be a part): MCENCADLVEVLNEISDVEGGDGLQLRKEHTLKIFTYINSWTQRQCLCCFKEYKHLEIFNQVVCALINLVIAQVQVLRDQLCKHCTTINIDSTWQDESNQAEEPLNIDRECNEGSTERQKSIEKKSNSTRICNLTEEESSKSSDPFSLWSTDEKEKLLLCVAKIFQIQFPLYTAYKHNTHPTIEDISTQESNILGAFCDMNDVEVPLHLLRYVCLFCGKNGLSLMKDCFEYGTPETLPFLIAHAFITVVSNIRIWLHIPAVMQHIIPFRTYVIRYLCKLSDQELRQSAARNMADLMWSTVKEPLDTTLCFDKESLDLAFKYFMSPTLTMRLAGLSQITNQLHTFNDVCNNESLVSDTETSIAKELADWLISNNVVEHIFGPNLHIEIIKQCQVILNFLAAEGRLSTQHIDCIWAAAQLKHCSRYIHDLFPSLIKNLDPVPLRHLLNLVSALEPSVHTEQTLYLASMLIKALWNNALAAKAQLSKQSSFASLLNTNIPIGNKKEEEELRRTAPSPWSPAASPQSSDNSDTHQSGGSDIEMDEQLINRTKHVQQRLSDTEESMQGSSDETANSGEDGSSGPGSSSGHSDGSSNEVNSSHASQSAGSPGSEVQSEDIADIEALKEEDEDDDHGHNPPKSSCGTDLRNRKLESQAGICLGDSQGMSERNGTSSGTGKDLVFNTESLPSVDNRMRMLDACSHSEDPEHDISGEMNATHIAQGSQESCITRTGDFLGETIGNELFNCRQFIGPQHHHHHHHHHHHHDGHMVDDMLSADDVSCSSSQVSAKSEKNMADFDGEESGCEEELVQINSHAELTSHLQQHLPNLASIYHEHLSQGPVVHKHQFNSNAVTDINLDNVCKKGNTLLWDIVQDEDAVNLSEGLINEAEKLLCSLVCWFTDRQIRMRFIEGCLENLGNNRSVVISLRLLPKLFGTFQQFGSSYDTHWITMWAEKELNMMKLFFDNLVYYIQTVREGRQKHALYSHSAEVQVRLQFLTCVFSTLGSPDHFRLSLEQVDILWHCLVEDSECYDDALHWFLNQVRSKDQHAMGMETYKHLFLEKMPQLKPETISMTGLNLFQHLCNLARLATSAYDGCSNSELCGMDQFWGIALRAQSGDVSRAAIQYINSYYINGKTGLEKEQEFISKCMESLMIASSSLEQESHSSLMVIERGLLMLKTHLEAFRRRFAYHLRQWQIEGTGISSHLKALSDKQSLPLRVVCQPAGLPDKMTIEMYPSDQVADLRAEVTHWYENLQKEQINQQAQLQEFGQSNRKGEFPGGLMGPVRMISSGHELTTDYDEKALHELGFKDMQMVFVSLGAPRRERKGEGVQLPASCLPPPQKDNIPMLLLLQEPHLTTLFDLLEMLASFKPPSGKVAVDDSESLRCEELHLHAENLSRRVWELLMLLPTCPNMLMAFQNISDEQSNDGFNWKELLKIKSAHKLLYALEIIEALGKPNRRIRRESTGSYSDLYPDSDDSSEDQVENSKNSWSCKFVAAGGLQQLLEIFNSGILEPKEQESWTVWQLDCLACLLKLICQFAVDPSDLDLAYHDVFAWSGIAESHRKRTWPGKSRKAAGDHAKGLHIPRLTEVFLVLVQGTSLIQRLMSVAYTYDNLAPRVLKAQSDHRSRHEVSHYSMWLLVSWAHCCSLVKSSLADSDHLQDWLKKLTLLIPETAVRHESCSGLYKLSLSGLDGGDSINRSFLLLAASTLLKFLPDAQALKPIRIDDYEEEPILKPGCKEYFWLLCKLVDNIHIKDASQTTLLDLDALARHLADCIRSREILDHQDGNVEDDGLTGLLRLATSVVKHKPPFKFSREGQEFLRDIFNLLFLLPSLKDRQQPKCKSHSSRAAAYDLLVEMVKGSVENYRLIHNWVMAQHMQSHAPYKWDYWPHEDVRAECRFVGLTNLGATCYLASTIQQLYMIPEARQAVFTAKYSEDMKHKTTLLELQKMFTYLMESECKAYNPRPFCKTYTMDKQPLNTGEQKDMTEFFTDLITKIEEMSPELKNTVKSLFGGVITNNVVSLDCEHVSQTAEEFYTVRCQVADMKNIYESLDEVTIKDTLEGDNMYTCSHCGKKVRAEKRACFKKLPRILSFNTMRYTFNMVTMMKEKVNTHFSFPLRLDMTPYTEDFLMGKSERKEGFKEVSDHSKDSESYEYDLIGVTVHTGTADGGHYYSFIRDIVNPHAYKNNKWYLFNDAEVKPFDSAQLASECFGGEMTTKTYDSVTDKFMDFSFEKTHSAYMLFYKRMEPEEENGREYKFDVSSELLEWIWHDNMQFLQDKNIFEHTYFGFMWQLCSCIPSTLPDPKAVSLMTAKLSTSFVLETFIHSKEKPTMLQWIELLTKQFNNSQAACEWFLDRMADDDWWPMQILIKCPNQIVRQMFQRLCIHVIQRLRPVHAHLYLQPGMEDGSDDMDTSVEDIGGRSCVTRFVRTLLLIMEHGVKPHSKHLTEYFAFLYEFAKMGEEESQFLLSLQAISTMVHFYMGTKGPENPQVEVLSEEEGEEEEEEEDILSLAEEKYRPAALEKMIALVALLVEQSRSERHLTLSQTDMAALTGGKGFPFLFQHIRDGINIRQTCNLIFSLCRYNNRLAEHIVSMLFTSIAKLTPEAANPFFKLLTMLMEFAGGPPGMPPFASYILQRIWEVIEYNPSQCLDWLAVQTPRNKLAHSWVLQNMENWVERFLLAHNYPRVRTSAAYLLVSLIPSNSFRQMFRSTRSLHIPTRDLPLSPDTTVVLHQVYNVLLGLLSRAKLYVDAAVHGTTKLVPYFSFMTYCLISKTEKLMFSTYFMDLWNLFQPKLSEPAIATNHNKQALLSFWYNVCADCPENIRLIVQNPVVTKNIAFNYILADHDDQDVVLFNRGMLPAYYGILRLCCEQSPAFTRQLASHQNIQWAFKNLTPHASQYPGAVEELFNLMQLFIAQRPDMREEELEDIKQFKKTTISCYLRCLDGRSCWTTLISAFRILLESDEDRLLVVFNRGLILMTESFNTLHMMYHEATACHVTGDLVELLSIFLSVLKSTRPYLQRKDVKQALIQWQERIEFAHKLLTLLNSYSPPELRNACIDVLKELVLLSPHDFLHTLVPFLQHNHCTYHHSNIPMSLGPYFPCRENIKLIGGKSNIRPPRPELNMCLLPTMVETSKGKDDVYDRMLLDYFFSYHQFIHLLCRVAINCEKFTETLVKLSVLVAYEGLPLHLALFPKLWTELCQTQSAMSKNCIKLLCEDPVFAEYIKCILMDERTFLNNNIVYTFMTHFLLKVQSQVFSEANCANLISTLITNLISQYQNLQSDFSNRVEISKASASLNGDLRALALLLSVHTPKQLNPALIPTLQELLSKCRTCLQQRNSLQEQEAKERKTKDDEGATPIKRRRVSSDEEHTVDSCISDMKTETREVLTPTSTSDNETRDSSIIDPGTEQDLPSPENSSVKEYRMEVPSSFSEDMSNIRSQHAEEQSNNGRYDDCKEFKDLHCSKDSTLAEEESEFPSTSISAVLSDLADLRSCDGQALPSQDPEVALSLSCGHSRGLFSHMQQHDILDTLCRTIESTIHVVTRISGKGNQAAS

Cc1cccc(NC(=O)CCl)c1C
inactive: USP34 -0.304 | USP36 -0.363 | USP38 -0.389 | USP39 -0.513 | USP4 -0.269
